Consider one molecule from PubChem BioAssay AID652098 (National Center for Advancing Translational Sciences (NCATS), 2013).

Each structure is given as a SMILES string. Calls of active or inactive are those of the source.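 Rule for the calls: active = glucosylsphingosine level at or below 0.14 pmol/ug; inactive = the rest.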

The experiment is described as follows: Extended Characterization of Activators of N370S glucocerebrosidase as a Potential Chaperone Treatment of Gaucher Disease: Glucosylsphingosine in Macrophages. The conditions noted are these: Gaucher patient macrophages, glucosylsphingosine LC-MS/MS; stronger effect = lower value. The source says: Glucocerebrosidase (GCase) catalyzes the hydrolysis of beta-glucocerebroside (GC) to glucose and ceramide in lysosomes. Mutations in the glucocerebrosidase gene result in Gaucher disease, an autosomal recessive lysosomal storage disorder. Many of the mutations encountered in patients with Gaucher disease are missense alterations that may cause misfolding, decreased stability and/or mistrafficking of this lysosomal protein. […] These inhibitors include iminosugar analogs and other inhibitors that were discovered as part of previous work. However, the enhancement of enzyme activity by the chaperone action of an enzyme inhibitor must be balanced against the direct inhibition of the enzyme. […] In this extended characterization of our probe, we have further characterized the activity of probes in relevant models of Gaucher disease. This assay attempts to quantitate glucosylsphingosine in patient-derived macrophages following compound incubation. NIH Chemical Genomics Center [NCGC] NIH Molecular Libraries Probe Production Centers Network [MLPCN] MLPCN Grant: MH086442 Assay Submitter (PI): Ellen Sidransky, NHGRI
Glucosylsphingosine was measured by liquid chromatography-tandem mass spectrometry as previously described by Tropak et al. Chembiochem 2008, 9, 2650-2662.
As to `C#Cc1ccc(NC(=O)c2cnn3c(C)cc(C)nc23)cc1`, the glucosylsphingosine level is 0.135 pmol/µg (active).
